Each structure is given as a SMILES string. Where “and” joins values, the source holds several entries; their conditions need not be identical. Equal entries are not always repeated. Records with an inconclusive call do not appear. Values without a mark were called inactive. Calls of active or inactive are those of the source. The call rests on the fitted dose curve; in most records, active means well fitted inhibition curve with a large enough effect; inconclusive means small, poorly fitted or top-dose-only effect; inactive means no such curve, though single readings can be large or run the other way.
Potency means the concentration at half of the fitted maximal effect.

Chain of Cruzipain (Trypanosoma cruzi) (P25779 123-467 limits assumed): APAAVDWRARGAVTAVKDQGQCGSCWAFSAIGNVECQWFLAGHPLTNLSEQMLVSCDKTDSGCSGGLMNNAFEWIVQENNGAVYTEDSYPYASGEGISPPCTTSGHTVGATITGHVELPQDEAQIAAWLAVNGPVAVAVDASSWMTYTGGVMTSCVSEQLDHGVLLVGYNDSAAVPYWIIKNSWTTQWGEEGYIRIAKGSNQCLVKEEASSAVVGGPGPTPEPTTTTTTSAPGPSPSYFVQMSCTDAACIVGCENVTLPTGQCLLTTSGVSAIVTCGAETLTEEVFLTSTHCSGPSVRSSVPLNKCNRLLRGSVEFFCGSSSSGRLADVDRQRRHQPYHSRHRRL

In the assay the target is Cruzipain (Trypanosoma cruzi) (UniProt P25779). The experiment in a line: Confirmation qHTS Assay for Inhibitors of Cruzain. Further: nearly all actives have a fitted effect of over 40% in size.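 On activity change, negative = inhibition: plate controls were uninhibited enzyme control for no effect and buffer wells lacking enzyme for full effect.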 To be noted: purified cruzain, Z-FR-AMC fluorescence, 0.01% Triton. In a few lines:
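Reaction progress from the 60 s rise in AMC fluorescence (ex 360, em 450 nm) after adding 2 uM Z-FR-AMC. Before this, 1.5 nM cruzain sat 15 min at room temperature with compound in pH 5.5 acetate buffer with 5 mM DTT and 0.01% Triton X-100.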
For orientation: qHTS replaces the single test concentration by a dilution series.
As for `CCN(c1ccccc1)c1nc(C#N)nc(N(CC)c2ccccc2)n1`, the Potency is 5.01 µM (active). In the case of `COc1ccc(NC(=O)C(OC(=O)CNC(=O)c2ccccc2)c2ccccc2)cc1F` (stereo not drawn), the Potency is 11.2 µM (active).

In the case of `OCCN(CCO)c1ccc(C(c2ccccc2Cl)c2ccc(N(CCO)CCO)cc2Cl)c(Cl)c1`, the activity change, negative = inhibition was -15.5%. Consider `CC(C)CC(O)C(=O)Nc1cc(C(F)(F)F)ccc1Cl` (stereo not drawn), for which the activity change, negative = inhibition is -12%. In the case of `COc1cc(OC)c(-c2nn3c(-c4n[nH]c5c4CCC5)nnc3s2)cc1OC`, the activity change, negative = inhibition is -3.44% and -1.31%. In the case of `N=c1c(C(=O)NCc2ccc(F)cc2)cc2c(=O)n3ccccc3nc2n1CC1CCCO1` (stereo not drawn), the activity change, negative = inhibition is -76.7%. As to `O=C(NCCc1nc2ccccc2n1CCCOc1ccc2ccccc2c1)C1CCCCC1`, the Potency is 1.12 µM (active). For the compound `O=C(CNC(=O)c1ccccc1)OC(CCc1ccccc1)C(=O)Nc1cc(C(F)(F)F)ccc1Cl` (stereo not drawn), the Potency was 7.94 µM (active).

As for `COc1ccc(NC(=O)C(OC(=O)CNC(=O)c2ccccc2)c2ccccc2)c(C)c1` (stereo not drawn), the Potency is 8.91 µM (active).

`CC(C)(C)c1ccc(C(=O)NCC(=O)OC(C(=O)Nc2cc(C(F)(F)F)ccc2Cl)c2ccccc2)cc1` (stereo not drawn): the activity change, negative = inhibition was -14%. Consider `O=C(CNC(=O)c1ccccc1)OCC(=O)c1ccccc1`, for which the Potency was 15.8 µM (active). Take `N#CN1CCC(NC(=O)c2ccc(F)cc2)CC1`: the activity change, negative = inhibition is 0.471%. For the compound `COc1ccc(C(=O)C(C)OC(=O)CNC(=O)C2CCCCC2)cc1` (stereo not drawn), the Potency was 1.41 µM (active). With `Cc1ccc(C(=O)NCC(=O)OC(C(=O)Nc2cc(C(F)(F)F)ccc2Cl)c2ccccc2)cc1` (stereo not drawn), the Potency is 7.94 µM (active). For `O=C(CNC(=O)c1ccc2ccccc2c1)OC(C(=O)Nc1cc(C(F)(F)F)ccc1Cl)c1ccccc1` (stereo not drawn), the Potency is 4.47 µM (active). As for `Cc1ccccc1OCC(=O)NCC(=O)OCC(=O)c1ccc([N+](=O)[O-])cc1`, the Potency was 35.5 µM (active). With `N#Cc1nc(Nc2cc(F)cc(F)c2)c2ncn(CC(F)F)c2n1`, the Potency was 0.01 µM (active). Still for that read-out and setting: the value for `N#Cc1nc(NCC(F)F)c2ncn(-c3cc(F)cc(F)c3)c2n1` was 0.0562 µM (active). With `CC(C)(C)OC(=O)Cc1nnc(-c2nc3ccccc3[nH]2)s1`, the activity change, negative = inhibition was -9.29%. As to `Cc1cccc(C(=O)NCC(=O)OC(C(=O)Nc2cc(C(F)(F)F)ccc2Cl)c2ccccc2)c1` (stereo not drawn), the Potency is 7.94 µM (active). Regarding `Cc1ccc(C(=O)C(OC(=O)CNC(=O)COc2ccccc2C)c2ccccc2)cc1` (stereo not drawn), the Potency was 3.16 µM (active). Consider `O=c1oc2ccccc2cc1-c1csc(Cc2nc(-c3ccc(Br)cc3)cs2)n1`, for which the activity change, negative = inhibition was 1.72%. For the compound `Cc1ccc(Cn2c(CCNC(=O)c3cccc(C)c3)nc3ccccc32)cc1`, the Potency was 2.82 µM (active).

Take `O=C(NCCc1nc2ccccc2n1CCCOc1ccc(Cl)cc1)C1CCCCC1`: the Potency is 0.891 µM (active). `O=C(Nc1ccccc1)c1ccc2nc(-c3ccco3)c(-c3ccco3)nc2c1`: the Potency is 7.94 µM (active). As for `O=C(COC(=O)CNC(=O)c1ccccc1)Nc1ccccc1Cl`, the Potency is 11.2 µM (active). Turning to `COc1cc(-c2nn3c(-c4cc(-c5ccccc5)n[nH]4)nnc3s2)cc(OC)c1OC`, the activity change, negative = inhibition was -7.01%. Take `Cc1ccc2[nH]c(=O)c(CN(Cc3ccccc3)Cc3nnnn3Cc3ccco3)cc2c1`: the activity change, negative = inhibition was -19.4%. As to `CC(C)CNc1nc(C#N)nc(Nc2ccccc2)n1`, the Potency is 0.891 µM (active). Turning to `COC(=O)Cn1c(=NC(=O)c2ccc(Cl)s2)sc2cc(C)ccc21`, the activity change, negative = inhibition was -20%. Consider `Cc1ccccc1OCCn1c(CCNC(=O)C2CCCCC2)nc2ccccc21`, for which the Potency was 631 nM (active) and 1 µM (active). With `CCc1ccc(OCCCn2c(CCNC(=O)C3CCCCC3)nc3ccccc32)cc1`, the Potency was 1.41 µM (active). As for `CCN(Cc1ccccc1)c1nc2c(S(=O)(=O)c3ccccc3)nnn2c2ccc(Cl)cc12`, the activity change, negative = inhibition is -6.48%.

Turning to `Cc1ccc(S(=O)(=O)NC(N)=NCCC[C@@H](N)C(=O)Nc2cc(C(F)(F)F)ccc2Cl)cc1`, the activity change, negative = inhibition is -17.2%. For `Cn1c(C(=O)NCCN2CCCCCC2)cc2c(=O)n(C)c3ccccc3c21`, the Potency was 25.1 µM (active). Still for that read-out and setting: the value for `Cc1ccccc1-c1nc2c(=O)n(C)c(=O)nc-2n(C)n1` was 0.891 µM (active); that for `N#Cc1nc(Nc2cc(F)cc(F)c2)nc(NC2CCCC2)n1` was 0.0631 µM (active). Regarding `O=C(CNC(=O)c1ccc(Cl)cc1)OC(C(=O)Nc1cc(C(F)(F)F)ccc1Cl)c1ccccc1` (stereo not drawn), the Potency is 10 µM (active).

The values above are taken from PubChem BioAssay AID2158 (National Center for Advancing Translational Sciences (NCATS), 2009).
